Screens: PubChem BioAssay, ICCB-Longwood Screening Facility, Harvard Medical School
Compounds with a hit are over-represented: about 1.5% of the library has one in this group of screens.
Mtb MenB inh: blocks the Mycobacterium tuberculosis MenB enzyme; MenB enzyme assay, absorbance read-out; inhibition, % (concentration not given with the values); P9WNP5; 100,000 tested, 0.43% active; in the data active = inhibition above about 21%, passing the limit was not always enough
PV pol inh: inhibitors of poliovirus RNA polymerase binding and polymerization; P03300; poliovirus polymerase elongation, fluorescence polarization; stronger effect = lower value; % elongation, % (compound at 16.7 µg/mL); 150,000 tested, 0.66% active; in the data active = % elongation below about 90%
MbtI inh: blocks the Mycobacterium tuberculosis siderophore enzyme MbtI; purified MbtI enzyme, fluorescence intensity read-out; inhibition, % (concentration not given with the values); 100,000 tested, 0.89% active; AID 493033; in the data active = inhibition mostly above about 56%, no sharp cut-off; inactive = mostly below about 77%
Target sequence (P9WFX0 whole entry, looked up): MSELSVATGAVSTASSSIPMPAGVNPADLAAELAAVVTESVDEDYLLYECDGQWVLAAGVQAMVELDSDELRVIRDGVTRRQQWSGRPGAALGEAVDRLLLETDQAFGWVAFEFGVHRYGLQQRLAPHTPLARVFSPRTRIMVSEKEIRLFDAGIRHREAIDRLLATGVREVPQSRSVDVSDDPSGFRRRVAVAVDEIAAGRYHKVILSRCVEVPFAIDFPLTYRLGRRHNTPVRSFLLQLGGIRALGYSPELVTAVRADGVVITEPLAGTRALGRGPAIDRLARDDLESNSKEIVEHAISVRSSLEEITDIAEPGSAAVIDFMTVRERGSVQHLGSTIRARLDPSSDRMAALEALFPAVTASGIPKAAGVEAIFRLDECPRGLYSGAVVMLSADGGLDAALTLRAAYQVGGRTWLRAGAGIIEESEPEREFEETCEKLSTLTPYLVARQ
Hits are given with their value; i = inactive; nt = no result shown; ! = not active in a repeat.

SMILES	Mtb MenB inh	PV pol inh	MbtI inh
CC(C)(C)OC(=O)/C=C/c1c(Cl)nc2sccn12	nt	i	i
O=c1oc2c(o1)=C(c1ccccc1)S(=O)(=O)C=2c1ccccc1	i	i	58.0
C=CCn1c(=N)n(CC(=O)c2cccs2)c2ccccc21	i	i	i
COc1ccc(C(=S)N2CCC(C)CC2)cc1	i	i	72
O=C(CN(Cc1ccccc1)C(=O)Cn1nnc(-c2ccc(F)cc2)n1)NC1CCCC1	i	i	i
O=C(NCCN1CCCc2ccccc21)Nc1ccc(Br)cc1F	i	i	i
COc1cccc(N2C(=O)CN=C2Nc2nc(C)cc(C)n2)c1	i	i	nt
Cc1nc(C23CC4CC(CC(C4)C2)C3)[nH]c(=O)c1Cl	i	i	i
CCOC(=O)c1cccc2ncccc12	i	i	96
COc1ccc(OC)c(CNC(=O)Cn2ncc3c(=O)oc4ccc(C)cc4c32)c1	i	i	i
C=CCn1c(CSc2ccc(C)cc2)n[nH]c1=S	i	i	74
NCCN1C(=O)C2C3c4ccccc4C(c4ccccc43)C2C1=O (stereo not given)	i	i	i
Nc1ccc(S(=O)(=O)CCSS(=O)(=O)c2ccc(N)cc2)cc1	i	63	99
CN1C/C(=N\S(=O)(=O)c2ccccc2)N(C)C1=O	i	i	i
O=C1CSC2(CCCCC2)N1c1ccc(Cl)cc1	i	i	i
CCc1cccc(NC(=O)c2cc3c(=O)[nH]c4ccccc4c3n2C)c1	nt	i	nt
O=C(CN1C(C(=O)c2ccccc2)=C(N2CCOCC2)c2ccccc2S1(=O)=O)c1ccccc1	i	i	i
O=C1NC(=Nc2ccccc2)CS1	i	i	i
COc1ccc(-c2nc3c(=O)n(C)c(=O)nc-3n(C)n2)cc1OC	nt	nt	i
COc1ccc(N2CCN(C(=O)CCC(=O)NNc3nc4ccccc4c4nc(C)nn34)CC2)cc1	nt	87.0	nt
Cc1ccc(C(=O)Nc2ccccc2C)cc1	i	i	i
COC(=O)c1c(NC(C)=O)sc2c1CCC2	i	i	nt
O=C1CCc2cc(S(=O)(=O)NCc3ccccc3)ccc2N1	i	i	i
O=c1oc(C23CC4CC(CC(C4)C2)C3)ns1	i	73.0	nt
Cc1ccc(S(=O)(=O)N=C2C=CC(=NS(=O)(=O)c3ccc(C)cc3)C=C2)cc1	i	i	72
SMILES	Mtb MenB inh	PV pol inh	MbtI inh
O=C1OCC(CO)N1c1ccccc1 (stereo not given)	i	90	nt
COc1ccc(C=C2C(=O)NC(=O)NC2=O)cc1	i	i	i
COC(=O)c1c(NC(=S)NCc2ccco2)sc2c1CCC2	i	i	61
COc1ccc(C(CNC(=O)Cc2cc(OC)c(OC)c(OC)c2)N2CCCC2)cc1 (stereo not given)	i	i	i
CC(C)CNS(=O)(=O)c1ccc(S(=O)(=O)N2CCN(c3ccccc3)CC2)cc1	i	i	i
Cc1ccccc1CNC(=O)c1nn(-c2ccccc2F)nc1CO	nt	i	nt
CC1=CCC2C(=O)N(c3cccc(C(F)(F)F)c3)C(=O)C2C1 (stereo not given)	i	i	i
S=C(S)N1CCCC1	i	i	95.7
CC1(C)CC(N2CCC(O)(c3ccccc3)C(C(=O)c3ccccc3)C2)CC(C)(C)N1 (stereo not given)	i	i	nt
CCCn1c(=S)[nH]c2ccccc21	i	i	86.0!
O=c1c(C=Nc2ccccc2)c(Nc2ccccc2)[nH]n1-c1ccccc1	i	i	i
COc1ccc(-c2ccc(NS(=O)(=O)c3ccc(OC)c(OC)c3)cc2)nn1	nt	i	nt
CNCCn1ccc2ccccc21	nt	nt	i
CC12CN3CC(C)(C1O)C(O)C(C)(C3)C2O (stereo not given)	i	86.0	i
NC(=O)c1c(NC(=O)c2cc(-c3ccc(F)cc3)on2)sc2c1CCCC2	nt	76.0	nt
COc1ccccc1-c1nnc(NC(=O)c2ccccc2S(C)(=O)=O)o1	i	i	i
CCOc1ccc(N2C(=O)CC(Sc3ncccc3C(=O)O)C2=O)cc1 (stereo not given)	i	i	i
CN(Cc1ccccc1)C(=O)c1ccc(CSc2nc3ccncc3n2Cc2ccccc2)cc1	i	i	i
Cc1cc(C)cc(NC(=O)C(C)N2Cc3ccccc3C2=O)c1 (stereo not given)	nt	i	nt
CNC(=O)C1C2C=CC3(O2)C1C(=O)N(C1CC1)C3C(=O)NCc1ccc(OC)cc1 (stereo not given)	48	i	i
CCc1ccc(NC(=O)Nc2cn(C)c(=O)c3ccccc23)cc1	nt	70.0	nt
O=C(NC1CCN(Cc2ccccc2)CC1)c1ccc(Cn2c(=O)c3ccccc3n(Cc3ccc(F)cc3)c2=O)cc1	nt	i	nt
COC(=O)c1c(-c2cccs2)csc1NC(=O)c1ccc(C)cc1	nt	76	nt
Cc1oc2cc(O)ccc2c(=O)c1-c1ccc(Br)cc1	nt	i	i
CCN1C(=O)C(=Cc2ccc(-c3ccc(Br)c(Cl)c3)o2)C(=O)N(CC)C1=S	i	i	90
SMILES	Mtb MenB inh	PV pol inh	MbtI inh
CN(C)CCN1CCNCC1	34.3	i	i
O=C1N=c2ccccc2=C1c1sc(=O)[nH]c1O	i	i	i
COCc1nnc(NC(=O)C2CCN(C(=O)c3ccco3)CC2)s1	i	i	92
COc1ccc(-c2sc(C(=O)O)cc2C)cc1	i	i	i
O=C(Nc1ccccc1C(F)(F)F)c1cccs1	i	i	nt
N#CC(C#N)=Cc1cccc(OC(F)F)c1	i	i	i
CC(C)(C)c1cc(N/C(=N\S(=O)(=O)c2ccccc2)c2ccccc2)no1	i	i	i
Cc1cc(C(=O)COC(=O)c2ccc(Cl)s2)c(C)n1-c1ncn[nH]1	i	i	i
CC(C)Cc1nn2c(=O)cc(COC(=O)c3ccc4c(c3)OCO4)nc2s1	nt	73	nt
CC1=C/C(=N\Nc2nncc3ccccc23)CC1	i	i	i
Cc1ccc2c(=O)cc(-c3ccccc3C(=O)O)oc2c1	i	i	i
O=c1cc(-c2ccccc2)[nH]n1-c1nc2ccccc2[nH]1	nt	nt	i
CN(C)C(=O)CN1CCNCC1	i	i	i
Cn1c(SCc2cnc(-c3ccccc3)s2)nnc1C1COc2ccccc2O1 (stereo not given)	i	i	i
O=C(CSc1ccc(Cl)cc1)NC(=O)NC1CCCC1	i	i	i
CCOC(=O)C1CCN(c2c(C(=O)c3ccc(C)cc3)cnc3ccc(F)cc23)CC1	nt	80	nt
CCn1c(N)c(C(=O)NCC2CCCO2)sc1=S (stereo not given)	i	i	81.8
Cc1ccc(C(=O)Sc2nnc3ccccn23)cc1	nt	i	i
N#CCCC(=O)c1ccccc1	i	i	i
Cc1cc(C(=O)COC(=O)Cc2ccsc2)c(C)n1NC(=O)c1ccccc1	i	i	i
Nc1nc(CN2CCCCC2)cs1	39	i	i
COc1ccc(C(=O)Nc2ccccc2C(=O)NC(C(=O)O)C(C)C)cc1 (stereo not given)	i	i	i
C=CCN1C(=O)NC(=O)/C(=C/c2ccco2)C1=O	i	i	98.5
CC12C=CC(CO)(O1)C1C(=O)N(c3ccc(Br)cc3)C(=O)C12 (stereo not given)	i	i	101
O=C(CN1C(=O)c2cccnc2Oc2ccc(Cl)cc21)N1CCc2ccccc21	i	i	i
c1ccc(-c2csc(NCc3ccco3)n2)cc1	nt	nt	i
CC(C)Cn1cc(NC(=O)N2CCN(c3ccccc3)CC2)c2ccccc2c1=O	i	i	i
CCOc1ccc(-c2nc(CSCC(=O)NCCc3ccc(OCC)c(OCC)c3)c(C)o2)cc1	nt	i	nt
